# Test results published in PubChem BioAssay AID2653 (National Center for Advancing Translational Sciences (NCATS), 2010).
# Records with an inconclusive call do not appear. The source made the active and inactive calls. Calls come from the whole dose curve; as a rule, active = well fitted curve in the direction sought with a large enough effect; inconclusive = small, poorly fitted or top-dose-only effect, or another doubt; inactive = no such curve, though single readings can be large or run the other way.
# Experiment: Secondary Assay for Activators of Human Pyruvate Kinase M2 isoform - Cell Titer Glo Cytotoxicity for Probe SAR
# Settings: HeLa viability, CellTiter-Glo ATP luminescence, 24 h; series mostly up to 58.2 µM
# In short: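 Cytotoxicity read as ATP content (CellTiter-Glo luminescence) in HeLa cells after 24 h compound exposure at 37 C, following 24 h pre-plating at 500 cells/well; doxorubicin as control.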
row,SMILES,outcome
1,Cc1ccc(Nc2c(-c3ccc(C)o3)nc3cccc(C)n23)cc1,inactive
2,O=C1CCc2cc(S(=O)(=O)Nc3ccc(F)cc3)ccc2N1,inactive
3,Cc1c(Cl)cccc1NS(=O)(=O)c1cc2c(cc1Cl)CCC(=O)N2,inactive
4,COc1cccc(N2C(=O)c3ccccc3C2=O)n1,inactive
5,O=C1CCc2cc(S(=O)(=O)Nc3ccccc3Cl)ccc2N1,inactive
6,Cn1c2cc(S(C)=O)sc2c2cnn(Cc3cccc(N)c3)c(=O)c21 (configuration not stated),inactive
7,Cc1ccc(NS(=O)(=O)c2cccc(C(=O)O)c2)cc1C,inactive
8,Cc1ccc(NS(=O)(=O)c2cc3c(cc2Cl)NC(=O)C3)cc1C,inactive
9,Cc1cc2c(s1)c1cnn(Cc3ccccc3F)c(=O)c1n2C,inactive
10,O=C1c2ccccc2C(=O)N1c1ccncc1,inactive
11,O=C1c2ccccc2C(=O)N1c1ccccc1O,inactive
12,O=C1CCc2cc([S+](=O)([O-])NC3CCOCC3)ccc2N1,inactive
